Read-out in assay [1]: xenobiotic metabolism (CYP1A2), CYP1A2 (gene 1544)
The experiment in a line: CLD_CYP1A2_24hr: CellzDirect (CLD) Gene Expression Assay for xenobiotic metabolism (CYP1A2) at 24 hours (AID 2283683). The gist of the method: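 CYP1A2 mRNA induction measured by quantitative nuclease protection (chemiluminescent) in human primary hepatocytes 24 h after multi-concentration chemical dosing with daily fresh solutions. DMSO (0.2%) baseline; positive-direction fitting; morphology-based cytotoxicity noted.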

Read-out in assay [2]: Cytochrome P450 2C19 (Homo sapiens) (UniProt P33261)
The experiment in a line: CLD_CYP2C19_24hr: CellzDirect (CLD) Gene Expression Assay for xenobiotic metabolism (CYP2C19) at 24 hours (AID 2283687).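 Note: activity means mRNA induction above DMSO vehicle baseline.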 The method in brief:
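CYP2C19 mRNA was quantified by qNPA chemiluminescence after 24 h of daily dosing of cultured human primary hepatocytes from two donors; vehicle was 0.2% DMSO, and increases over DMSO baseline were fitted.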

Read-out in assay [3]: Cytochrome P450 3A4 (Homo sapiens) (UniProt P08684)
The experiment in a line: CLD_CYP3A4_24hr: CellzDirect (CLD) Gene Expression Assay for xenobiotic metabolism (CYP3A4) at 24 hours (AID 2283689). The method in brief: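 CYP3A4 mRNA induction read by quantitative nuclease protection (chemiluminescence) 24 hr after dosing. Cultured human hepatocytes (two donor preparations) treated daily, vehicle 0.2% DMSO; phase-contrast morphology annotates cytotoxicity.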

Read-out in assay [4]: Glyceraldehyde-3-phosphate dehydrogenase (Homo sapiens) (UniProt P04406)
The experiment in a line: CLD_GAPDH_24hr: CellzDirect (CLD) Gene Expression Assay for Baseline Control (Glyceraldehyde 3-phosphate dehydrogenase) at 24 hours (AID 2283692). The gist of the method: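 GAPDH baseline-control readout: qNPA chemiluminescent mRNA signal in human primary hepatocytes harvested 24 h after daily dosing, normalised to 0.2% DMSO with positive fitting direction; cytotoxicity annotated by phase-contrast morphology.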

Read-out in assay [5]: alkyl and aryl transferase (GSTA2), GSTA2 (gene 2939)
The experiment in a line: CLD_GSTA2_24hr: CellzDirect (CLD) Gene Expression Assay for alkyl and aryl transferase (GSTA2) at 24 hours (AID 2283693). The method in brief: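 GSTA2 transcript levels were quantified by quantitative nuclease protection assay in primary human hepatocytes 24 h after daily dosing with fresh solutions at multiple concentrations; 0.2% DMSO vehicle as baseline, cytotoxicity flagged morphologically.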

Read-out in assay [6]: ABC Transporter (ABCB1), ABCB1 (gene 5243)
The experiment in a line: CLD_ABCB1_48hr: CellzDirect (CLD) Gene Expression Assay for ABC Transporter (ABCB1) at 48 hours (AID 2283695). The method in brief: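 ABCB1 mRNA was measured by quantitative nuclease protection assay (chemiluminescence) 48 h after dosing. Human hepatocyte cultures from two separate donors received fresh dosing solutions daily for two days, with 0.2% DMSO as vehicle. Positive-direction fit against DMSO.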

Read-out in assay [7]: Cytochrome P450 2B6 (Homo sapiens) (UniProt P20813)
The experiment in a line: CLD_CYP2B6_48hr: CellzDirect (CLD) Gene Expression Assay for xenobiotic metabolism (CYP2B6) at 48 hours (AID 2283699).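 Note: actives raise transcript level above DMSO so potency reflects induction.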 The gist of the method:
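CYP2B6 transcript induction, read by quantitative nuclease protection (S1 digestion, chemiluminescent detection) 48 h after dosing, is fitted upward against 0.2% DMSO. Cultured human liver primary cells, two donor preparations, received fresh chemical daily over multiple concentrations.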

Read-out in assay [8]: xenobiotic metabolism (CYP1A2), CYP1A2 (gene 1544)
The experiment in a line: CLD_CYP1A2_48hr: CellzDirect (CLD) Gene Expression Assay for xenobiotic metabolism (CYP1A2) at 48 hours (AID 2283703). The gist of the method: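 Cytotoxicity was flagged yes/no from morphology, while CYP1A2 transcript induction was detected by qNPA chemiluminescence after a 48-hour exposure. Human primary hepatocyte cultures from separate donors received fresh dosing solutions daily over two days, with 0.2% DMSO as vehicle and baseline.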

Read-out in assay [9]: Broad substrate specificity ATP-binding cassette transporter ABCG2 (Homo sapiens) (UniProt Q9UNQ0)
The experiment in a line: CLD_ABCG2_48hr: CellzDirect (CLD) Gene Expression Assay for ABC Transporter (ABCG2) at 48 hours (AID 2283704). The gist of the method: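 ABCG2 transcript measured at 48 h by quantitative nuclease protection (chemiluminescent) and fitted for increase relative to 0.2% DMSO. Hepatocyte cultures from separate donors got fresh compound daily over two days; morphology annotated cytotoxicity.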

Read-out in assay [10]: glucuronosyltransferase (UGT1A1), UGT1A1 (gene 54658)
The experiment in a line: CLD_UGT1A1_24hr: CellzDirect (CLD) Gene Expression Assay for glucuronosyltransferase (UGT1A1) at 24 hours (AID 2283696). The gist of the method: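 UGT1A1 transcript induction was measured by quantitative nuclease protection assay (chemiluminescence) in human hepatocyte cultures 24 h after daily fresh dosing, with 0.2% DMSO as vehicle and baseline.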

Read-out in assay [11]: xenobiotic metabolism (CYP1A1), CYP1A1 (gene 1543)
The experiment in a line: CLD_CYP1A1_48hr: CellzDirect (CLD) Gene Expression Assay for xenobiotic metabolism (CYP1A1) at 48 hours (AID 2283705). The gist of the method: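 CYP1A1 transcript measured by quantitative nuclease protection (chemiluminescent) 48 h after two daily treatments of human hepatocyte cultures, versus 0.2% DMSO. Morphology-based cytotoxicity flags accompany data; two donor preparations used.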

Read-out in assay [12]: Broad substrate specificity ATP-binding cassette transporter ABCG2 (Homo sapiens) (UniProt Q9UNQ0)
The experiment in a line: CLD_ABCG2_24hr: CellzDirect (CLD) Gene Expression Assay for ABC Transporter (ABCG2) at 24 hours (AID 2283685). The gist of the method:
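ABCG2 mRNA induction, read as gain of chemiluminescent signal over 0.2% DMSO, was measured by quantitative nuclease protection at 24 h. Cultured human liver hepatocytes were given fresh dosing solutions of test chemicals at several concentrations each day.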

Read-out in assay [13]: Cytochrome P450 3A4 (Homo sapiens) (UniProt P08684)
The experiment in a line: CLD_CYP3A4_48hr: CellzDirect (CLD) Gene Expression Assay for xenobiotic metabolism (CYP3A4) at 48 hours (AID 2283698). The gist of the method: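 CYP3A4 induction read by qNPA chemiluminescence after 48 h, with fresh dosing solutions on consecutive days, in cultured human hepatocytes (two donors). Vehicle 0.2% DMSO as baseline; microscopy-based cytotoxicity annotated yes/no alongside data.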

Records with an inconclusive call do not appear. Active and inactive are the calls of the source. Rule for the calls: active = hit-call score of the fitted dose curve at least 0.9, where 1 is the maximum; inconclusive = response in the unintended direction; inactive = score below 0.9.

Sequence of Cytochrome P450 3A4 (Homo sapiens) (P08684 whole entry, looked up): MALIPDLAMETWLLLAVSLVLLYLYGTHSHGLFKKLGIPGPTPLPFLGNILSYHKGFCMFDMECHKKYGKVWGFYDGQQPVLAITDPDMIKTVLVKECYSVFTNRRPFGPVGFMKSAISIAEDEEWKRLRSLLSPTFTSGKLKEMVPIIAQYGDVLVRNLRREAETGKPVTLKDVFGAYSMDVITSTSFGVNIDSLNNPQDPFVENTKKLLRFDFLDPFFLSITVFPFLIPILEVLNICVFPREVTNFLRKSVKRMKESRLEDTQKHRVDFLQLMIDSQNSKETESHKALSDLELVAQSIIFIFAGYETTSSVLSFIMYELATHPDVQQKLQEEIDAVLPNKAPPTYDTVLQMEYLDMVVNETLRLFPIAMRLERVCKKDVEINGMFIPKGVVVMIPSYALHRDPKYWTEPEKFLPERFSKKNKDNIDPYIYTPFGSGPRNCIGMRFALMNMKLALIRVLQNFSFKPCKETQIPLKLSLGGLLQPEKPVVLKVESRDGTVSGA
Sequence of Broad substrate specificity ATP-binding cassette transporter ABCG2 (Homo sapiens) (Q9UNQ0 whole entry, looked up): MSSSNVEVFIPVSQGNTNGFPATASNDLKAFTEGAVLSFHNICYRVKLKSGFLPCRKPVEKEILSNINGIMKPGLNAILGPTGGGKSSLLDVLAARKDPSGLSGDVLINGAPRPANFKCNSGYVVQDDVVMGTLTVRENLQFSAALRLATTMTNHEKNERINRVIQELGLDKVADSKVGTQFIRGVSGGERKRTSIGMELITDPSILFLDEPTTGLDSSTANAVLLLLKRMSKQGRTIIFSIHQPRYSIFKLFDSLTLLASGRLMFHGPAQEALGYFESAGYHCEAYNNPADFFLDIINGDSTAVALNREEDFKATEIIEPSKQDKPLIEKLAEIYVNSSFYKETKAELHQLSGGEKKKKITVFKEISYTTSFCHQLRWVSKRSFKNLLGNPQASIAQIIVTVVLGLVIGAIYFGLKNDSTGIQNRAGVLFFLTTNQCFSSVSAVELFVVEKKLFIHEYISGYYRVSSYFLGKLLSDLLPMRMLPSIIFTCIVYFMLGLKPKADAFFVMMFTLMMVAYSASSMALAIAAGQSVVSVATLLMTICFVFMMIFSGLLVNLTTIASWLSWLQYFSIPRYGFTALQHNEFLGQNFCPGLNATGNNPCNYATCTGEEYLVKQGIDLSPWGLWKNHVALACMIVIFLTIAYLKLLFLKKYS
Sequence of Cytochrome P450 2C19 (Homo sapiens) (P33261 whole entry, looked up): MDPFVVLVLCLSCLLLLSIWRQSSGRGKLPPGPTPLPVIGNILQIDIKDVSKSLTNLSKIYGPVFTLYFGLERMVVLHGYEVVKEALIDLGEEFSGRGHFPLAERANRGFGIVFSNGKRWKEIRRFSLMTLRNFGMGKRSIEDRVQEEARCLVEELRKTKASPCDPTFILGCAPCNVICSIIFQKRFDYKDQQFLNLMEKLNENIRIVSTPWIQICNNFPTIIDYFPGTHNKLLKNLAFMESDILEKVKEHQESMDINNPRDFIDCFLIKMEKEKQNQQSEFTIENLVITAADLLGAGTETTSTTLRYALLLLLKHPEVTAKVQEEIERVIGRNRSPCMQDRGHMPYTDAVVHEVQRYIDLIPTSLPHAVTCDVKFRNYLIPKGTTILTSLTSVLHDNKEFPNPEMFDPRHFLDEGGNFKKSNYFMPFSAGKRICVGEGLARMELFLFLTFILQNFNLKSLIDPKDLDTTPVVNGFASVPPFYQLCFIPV
Sequence of Glyceraldehyde-3-phosphate dehydrogenase (Homo sapiens) (P04406 whole entry, looked up): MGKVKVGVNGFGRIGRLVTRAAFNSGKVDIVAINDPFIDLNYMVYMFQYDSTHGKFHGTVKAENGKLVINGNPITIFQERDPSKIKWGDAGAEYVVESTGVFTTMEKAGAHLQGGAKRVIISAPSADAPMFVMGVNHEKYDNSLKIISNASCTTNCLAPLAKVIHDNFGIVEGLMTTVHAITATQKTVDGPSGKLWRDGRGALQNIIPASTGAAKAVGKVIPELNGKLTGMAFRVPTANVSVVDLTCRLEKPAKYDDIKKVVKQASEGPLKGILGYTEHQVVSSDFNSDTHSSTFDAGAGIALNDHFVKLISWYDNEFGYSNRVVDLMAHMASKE

For the compound `C=C(C)CN(CC)c1c([N+](=O)[O-])cc(C(F)(F)F)cc1[N+](=O)[O-]`, the call in [1], in assay [2], in assay [4], in [5], in [6] and in assay [7] was inactive. The outcome in assay [8] and in assay [9] was inactive. In assay [3], the AC50 (usually the concentration at which the activity in the assay is half-maximal) is 5.33 µM (active).
As to `CCOc1nc(C(Cl)(Cl)Cl)ns1`, the compound was classed as inactive in assay [1], in [3], in [4], in [5] and in [10]. Moreover, the results for the AC50 in assay [8] and in assay [11] were 5.52 µM (active) and 3.97 µM (active), respectively.
With `Cc1cnc(C2=NC(C)(C(C)C)C(=O)N2)c(C(=O)O)c1` (configuration not stated), the outcome in [1], in assay [2], in assay [3], in [4], in assay [5] and in assay [10] was inactive. Also, the result in assay [8] was inactive.
On to `CCOP(=S)(OCC)Oc1nc(Cl)n(C(C)C)n1`, for which the AC50 in assay [1] was 0.975 µM (active); in assay [3] it was 0.677 µM (active); in [10] it was 0.652 µM (active); in assay [8], 5.78 µM (active). The call in [5] and in assay [6] was inactive.
For `C=CCOC(=O)C(C)(C)OC(=O)c1cc(-n2c(=O)cc(C(F)(F)F)n(C)c2=O)ccc1Cl`, the compound was classed as inactive in [12], in [2], in assay [4], in assay [6], in assay [10] and in assay [9]. In addition, the figures for the AC50 in [3] and in assay [7] were 0.47 µM (active) and 0.168 µM (active), respectively.
Consider `COc1cc(Cl)c(OC)cc1Cl`, for which the compound was called inactive in [1], in assay [2], in assay [3], in assay [5], in [10] and in [8]. Also, the compound was classed as inactive in assay [9].
Regarding `CC(C)NC(=O)N1CC(=O)N(c2cc(Cl)cc(Cl)c2)C1=O`, the AC50 in [1] is 15.7 µM (active); in assay [3] it was 9.31 µM (active); in assay [7] it was 3.92 µM (active); in assay [8], 4.68 µM (active). For the same compound, in assay [10], the compound was classed as inactive.
For the compound `CCN(CC)C(=O)C(C)Oc1cccc2ccccc12` (configuration not stated), the AC50 in assay [1] is 8.79 µM (active); in assay [8], 5.76 µM (active). Further, the call in assay [2], in [3], in assay [6] and in assay [10] was inactive.
In the case of `CNC(=O)Oc1cccc2ccccc12`, the AC50 in assay [1] was 2.83 µM (active); in assay [7], 4.42 µM (active); in [8], 3.23 µM (active). For the same compound, the compound was classed as inactive in assay [4], in assay [5] and in assay [10].
Consider `CCOc1cc(C(C)(C)C)ccc1C1COC(c2c(F)cccc2F)=N1` (configuration not stated), for which the AC50 is 15.7 µM (active) in assay [1]; 1.9 µM (active) in assay [3]; 1.9 µM (active) in assay [13]; 20 µM (active) in [8]; 30.3 µM (active) in assay [11]. Besides, the result in assay [6], in [10] and in [9] was inactive.
Take `Nc1c(Cl)c(F)nc(OCC(=O)O)c1Cl`: the call in [2], in assay [3], in [4], in assay [6], in [10] and in [7] was inactive. For the same compound, the result in assay [8] and in [9] was inactive.

The record behind these values is PubChem BioAssay (EPA / NIEHS).
